From PubChem BioAssay AID1159580 (chemical genetic matrix, 2015)
Among all 5,500 compounds or so, about 2,000 (36%) were called active. About 18% were inconclusive and are not listed. Cut-off read from the data, not from the text of the source: active = normalized growth mostly below about 0.91 (no sharp cut-off); inconclusive = no clear call, values can overlap the other calls; inactive = mostly above about 0.92. The list shows a part of the results.

Experiment: chemical genetic growth profiling, strain panel (AID 1159580);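 note: tested at 20 µM; growth read once vehicle control cultures reached saturation at 30 °C; 1 = growth at the plate median or of vehicle wells; lower values mean less growth of the strain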
Settings: growth OD

Measured: normalized growth

Cn1nnnc1SCC1=C(C(=O)O)N2C(=O)C(NC(=O)C(O)c3ccccc3)C2SC1 (configuration not stated)
inactive: S. cerevisiae deletion strains, locus YJR075W, strain HOC1, hits give low values 1.01 | S. cerevisiae deletion strains, locus YKL009W, strain mrt4, hits give low values 1.01 | S. cerevisiae deletion strains, locus YKL068W, hits give low values 1.01 | S. cerevisiae deletion strains, locus YKL085W, strain MDH1 (second series), hits give low values 1.01 | S. cerevisiae deletion strains, locus YKL085W, strain MDH1, hits give low values 1.01 | S. cerevisiae deletion strains, locus YKL160W, strain elf1, hits give low values 0.95 | S. cerevisiae deletion strains, locus YKL190W, strain CNB1, hits give low values 1.02 | S. cerevisiae deletion strains, locus YKR001C, strain vps1, hits give low values 1 | S. cerevisiae deletion strains, locus YKR026C, strain gcn3, hits give low values 0.974 | S. cerevisiae deletion strains, locus YKR091W, strain srl3, hits give low values 0.981 | S. cerevisiae deletion strains, locus YLL001W, strain dnm1, hits give low values 0.955 | S. cerevisiae deletion strains, locus YLL026W, hits give low values 0.989 | S. cerevisiae deletion strains, locus YLL041C, strain sdh2, hits give low values 0.968 | S. cerevisiae deletion strains, locus YLR027C, strain aat2, hits give low values 0.982 | S. cerevisiae deletion strains, locus YLR039C, strain RIC1, hits give low values 0.991 | S. cerevisiae deletion strains, locus YLR058C, strain SHM2, hits give low values 1.02 | S. cerevisiae deletion strains, locus YLR102C, strain apc9, hits give low values 1 | S. cerevisiae deletion strains, locus YLR113W, strain HOG1, hits give low values 0.938 | S. cerevisiae deletion strains, locus YLR221C, strain rsa3, hits give low values 0.98 | S. cerevisiae deletion strains, locus YLR258W, strain gsy2, hits give low values 0.981 | S. cerevisiae deletion strains, locus YLR262C, strain YPT6 (second series), hits give low values 0.973 | S. cerevisiae deletion strains, locus YLR262C, strain YPT6, hits give low values 1.1 | S. cerevisiae deletion strains, locus YLR268W, strain sec22, hits give low values 0.988 | S. cerevisiae deletion strains, locus YLR320W, strain mms22, hits give low values 0.952 | S. cerevisiae deletion strains, locus YLR330W, strain CHS5, hits give low values 1.01 | S. cerevisiae deletion strains, locus YLR342W, strain FKS1 (second series), hits give low values 1.02 | S. cerevisiae deletion strains, locus YLR342W, strain FKS1, hits give low values 0.972 | S. cerevisiae deletion strains, locus YLR357W, strain rsc2, hits give low values 0.952 | S. cerevisiae deletion strains, locus YLR370C, strain arc18, hits give low values 0.967 | S. cerevisiae deletion strains, locus YLR371W, strain rom2, hits give low values 0.999 | S. cerevisiae deletion strains, locus YLR384C, strain iki3, hits give low values 0.962 | S. cerevisiae deletion strains, locus YLR418C, strain cdc73, hits give low values 1 | S. cerevisiae deletion strains, locus YML016C, strain PPZ1, hits give low values 1.01 | S. cerevisiae deletion strains, locus YML032C, strain rad52, hits give low values 1 | S. cerevisiae deletion strains, locus YML120C, strain ndi1, hits give low values 0.964 | S. cerevisiae deletion strains, locus YML124C, strain tub3, hits give low values 1.01 | S. cerevisiae deletion strains, locus YMR058W, strain fet3, hits give low values 0.966 | S. cerevisiae deletion strains, locus YMR078C, strain ctf18, hits give low values 1 | S. cerevisiae deletion strains, locus YMR125W, strain sto1, hits give low values 0.973 | S. cerevisiae deletion strains, locus YMR129W, hits give low values 0.981 | S. cerevisiae deletion strains, locus YMR205C, strain PFK2, hits give low values 0.959 | S. cerevisiae deletion strains, locus YMR223W, strain ubp8, hits give low values 1.01 | S. cerevisiae deletion strains, locus YMR231W, strain pep5, hits give low values 0.971 | S. cerevisiae deletion strains, locus YMR263W, strain SAP30, hits give low values 1.03 | S. cerevisiae deletion strains, locus YMR307W, strain GAS1, hits give low values 0.993 | S. cerevisiae deletion strains, locus YNL067W, strain RPL9B, hits give low values 1.03 | S. cerevisiae deletion strains, locus YNL071W, strain lat1, hits give low values 0.978 | S. cerevisiae deletion strains, locus YNL128W, strain TEP1, hits give low values 1.03 | S. cerevisiae deletion strains, locus YNL153C, strain GIM3, hits give low values 1.03 | S. cerevisiae deletion strains, locus YNL183C, strain NPR1, hits give low values 0.926 | S. cerevisiae deletion strains, locus YNL209W, strain ssb2, hits give low values 0.982 | S. cerevisiae deletion strains, locus YNL233W, strain BNI4, hits give low values 1.02 | S. cerevisiae deletion strains, locus YNL248C, strain rpa49, hits give low values 0.968 | S. cerevisiae deletion strains, locus YNL250W, strain rad50, hits give low values 1.01 | S. cerevisiae deletion strains, locus YNL271C, strain bni1, hits give low values 1.01 | S. cerevisiae deletion strains, locus YNL298W, strain CLA4, hits give low values 1.01 | S. cerevisiae deletion strains, locus YNL307C, strain MCK1, hits give low values 1 | S. cerevisiae deletion strains, locus YNL322C, strain KRE1 (second series), hits give low values 0.97 | S. cerevisiae deletion strains, locus YNL322C, strain KRE1, hits give low values 1.02 | S. cerevisiae deletion strains, locus YNR049C, strain mso1, hits give low values 0.972 | S. cerevisiae deletion strains, locus YNR052C, strain pop2, hits give low values 0.997 | S. cerevisiae deletion strains, locus YOL006C, strain TOP1, hits give low values 1.05 | S. cerevisiae deletion strains, locus YOL012C, strain htz1 0.993 | S. cerevisiae deletion strains, locus YOL147C, strain pex11, hits give low values 0.999 | S. cerevisiae deletion strains, locus YOR001W, strain rrp6, hits give low values 0.967 | S. cerevisiae deletion strains, locus YOR061W, strain CKA2, hits give low values 1.02 | S. cerevisiae deletion strains, locus YOR069W, strain VPS5, hits give low values 1.01 | S. cerevisiae deletion strains, locus YOR070C, strain gyp1, hits give low values 0.979 | S. cerevisiae deletion strains, locus YOR080W, strain dia2, hits give low values 0.97 | S. cerevisiae deletion strains, locus YOR083W, strain WHI5, hits give low values 0.958 | S. cerevisiae deletion strains, locus YOR106W, strain vam3, hits give low values 0.945 | S. cerevisiae deletion strains, locus YOR136W, strain idh2, hits give low values 0.995 | S. cerevisiae deletion strains, locus YOR144C, strain elg1, hits give low values 1 | S. cerevisiae deletion strains, locus YOR184W, strain ser1, hits give low values 0.99 | S. cerevisiae deletion strains, locus YOR231W, strain MKK1, hits give low values 0.996 | S. cerevisiae deletion strains, locus YOR265W, strain rbl2, hits give low values 0.975 | S. cerevisiae deletion strains, locus YOR270C, strain vph1, hits give low values 0.974 | S. cerevisiae deletion strains, locus YOR290C, strain snf2, hits give low values 0.924 | S. cerevisiae deletion strains, locus YOR316C, strain cot1, hits give low values 0.996 | S. cerevisiae deletion strains, locus YPL051W, strain arl3, hits give low values 0.964 | S. cerevisiae deletion strains, locus YPL055C, strain LGE1, hits give low values 1.07 | S. cerevisiae deletion strains, locus YPL078C, strain atp4, hits give low values 0.968 | S. cerevisiae deletion strains, locus YPL106C, strain sse1, hits give low values 0.958 | S. cerevisiae deletion strains, locus YPL240C, strain hsp82, hits give low values 0.991 | S. cerevisiae deletion strains, locus YPL241C, strain CIN2, hits give low values 1.01 | S. cerevisiae deletion strains, locus YPL256C, strain CLN2, hits give low values 0.987 | S. cerevisiae deletion strains, locus YPR119W, strain clb2, hits give low values 0.991 | S. cerevisiae deletion strains, locus YPR141C, strain kar3, hits give low values 1 | S. cerevisiae deletion strains, locus YPR163C, strain tif3, hits give low values 0.994 | S. cerevisiae deletion strains, locus YPR167C, strain met16, hits give low values 1.01 | S. cerevisiae deletion strains, strain wtn01, hits give low values 1 | S. cerevisiae strains, strain wild type, hits give low values 1.02
